Experimental data taken from PMC7819943, “Rice protein-binding microarrays: a tool to detect cis-acting elements near promoter regions in rice”.
Whole data set: some 68,000 sequences, median “fluorescence intensity (a.u.)” near 9,100, cut for the highest 2% near 16,000. Shown is part of a subset that was picked to be rich in the highest values.

What follows are sequences tested against OsWRKY34 (Oryza sativa, UniProt Q0JBA9 1-250) (assay: protein-binding microarray (RPBM); PBS, 2% BSA, 51.3 ng/ul salmon testes DNA, 50 uM zinc acetate, 200 nM TF, 25 C, 1 h; high values mean tight binding). Settings: protein: recombinant; tags: N-terminal polyhistidine and DsRed monomer fusion (pET32a); label: CyDye5-dUTP incorporated in the synthesized complementary strand; 3' TTTTT single-stranded linker to array surface; dsDNA, one strand shown.
OsWRKY34, sequence (Q0JBA9 entry or part of it): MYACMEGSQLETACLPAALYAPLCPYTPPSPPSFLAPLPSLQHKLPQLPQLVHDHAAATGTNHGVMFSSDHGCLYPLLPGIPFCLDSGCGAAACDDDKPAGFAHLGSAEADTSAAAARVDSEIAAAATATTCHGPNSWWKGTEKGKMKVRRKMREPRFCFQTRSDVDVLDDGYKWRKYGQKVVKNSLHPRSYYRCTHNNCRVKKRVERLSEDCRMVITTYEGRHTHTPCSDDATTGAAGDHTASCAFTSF
Outline: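 A custom Agilent array was converted to double-stranded form by primer extension with Cy5-dUTP and blocked with 2% BSA. Protein at 200 nM in PBS with 2% BSA, salmon testes DNA and 50 µM zinc acetate was applied for 1 h at 25 °C, followed by washing. The proteins were polyhistidine–DsRed N-terminal fusions of transcription factors, expressed in E. coli BL21-CodonPlus and Ni–NTA-purified. The binding signal is per-feature fluorescence intensity (arbitrary units) from an Axon 4000B scanner.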

| Sequence | binding signal |
| --- | --- |
| ATTGTTTTTATAGGGGAGGGGAGGCGGGATCGAGCCCGGGCGGAGTCACCTAGTGCAG | 15100 fluorescence intensity (a.u.) |
| TGGGGATGGAGCTTGCCTGGGTGGTGGTGAGGGCGCAGTTCGGAGTCACCTAGTGCAG | 8680 fluorescence intensity (a.u.) |
| TAAAGCTTTATATAGCTGGCCCGCTGACTTTTTTATATATCGGAGTCACCTAGTGCAG | 9020 fluorescence intensity (a.u.) |
| TGTCTCTCTTTGACATCTTGTTTCCCATAACCTAAAGATACGGAGTCACCTAGTGCAG | 8260 fluorescence intensity (a.u.) |
| AAATACAACTTTGACTTTTTGTTTCTTTAAAAATATTTATCGGAGTCACCTAGTGCAG | 9920 fluorescence intensity (a.u.) |
| ATTTCTAACTTTTTTTCCCATTGTTTTGTTTGTCTTATTTCGGAGTCACCTAGTGCAG | 8920 fluorescence intensity (a.u.) |
| GTTTCATTGAGATGGTGTCGACGTGGCGGCGTTGACTTAGCGGAGTCACCTAGTGCAG | 10700 fluorescence intensity (a.u.) |
| TGTGTCATCTTGTCTATGGTAGTTCAGCAATCCTCTGCTTCGGAGTCACCTAGTGCAG | 8890 fluorescence intensity (a.u.) |
| AAAAATATATCCAAGCAAATTCACACAGTCAAGTTCACTCCGGAGTCACCTAGTGCAG | 14800 fluorescence intensity (a.u.) |
| TCGCGTCGCGTTTCGACCTCGCGCTCTGGGTCTGGGTGTCCGGAGTCACCTAGTGCAG | 8330 fluorescence intensity (a.u.) |
| ATGTTTTAATTTTGGGCTTCTTTTTGTTTTGGGCTTTTATCGGAGTCACCTAGTGCAG | 24300 fluorescence intensity (a.u.) |
| ACCCACTTTCGACTCCATGAATTTCATCACATTTGTTTTACGGAGTCACCTAGTGCAG | 18600 fluorescence intensity (a.u.) |
| CAGTATCTTACTTCTCAGCTGCTCAATCATCAGCTGCCACCGGAGTCACCTAGTGCAG | 9310 fluorescence intensity (a.u.) |
| ACCTTTGCTCACGATCCCAATGGCTTTAATTATGTACCACCGGAGTCACCTAGTGCAG | 8830 fluorescence intensity (a.u.) |
| GGGTGGGGTGGGCCTGGGCTGATGCATGTTTGGCGCTTAGCGGAGTCACCTAGTGCAG | 21200 fluorescence intensity (a.u.) |
| TTAGGATACATGGGAATTTTAGTGGGGATAGGATGGGGAACGGAGTCACCTAGTGCAG | 8520 fluorescence intensity (a.u.) |
| GCCCTACTCTACCCCTAGCCCTCCGCGCGGCTGCCGTCGACGGAGTCACCTAGTGCAG | 8970 fluorescence intensity (a.u.) |
| GTTTTGACTTTTTTTTCTAATAAAATTTCTTTTATGTTTGCGGAGTCACCTAGTGCAG | 18600 fluorescence intensity (a.u.) |
| GGGTGGGATTGGGATTGGGAAATGAATGAAGGGTTAGGATCGGAGTCACCTAGTGCAG | 16400 fluorescence intensity (a.u.) |
| TTGCAACGGATTTTACTGGGCTTATGGGCTTCTTTTATTGCGGAGTCACCTAGTGCAG | 9700 fluorescence intensity (a.u.) |
| TGTTCTTTTTTTTTACACGCGTTTTTTTTACATTGTCGTTCGGAGTCACCTAGTGCAG | 18400 fluorescence intensity (a.u.) |

| Sequence | binding signal |
| --- | --- |
| GAGATGGGGAGGGAGGCCGGCCGGGAGAGGGAGAGAGAGGCGGAGTCACCTAGTGCAG | 8890 fluorescence intensity (a.u.) |
| TCTCTCTGTGTGTGTTTGTGTCATATATGAGTTTGTGGGTCGGAGTCACCTAGTGCAG | 9570 fluorescence intensity (a.u.) |
| AGGGTAAGAGGAGGAGGAGGAGGGGTAGGCGAGGGAGATGCGGAGTCACCTAGTGCAG | 8490 fluorescence intensity (a.u.) |
| AATATTTTTTTGAGGTTTTTTGTTGCGTTTAAAATTCAAACGGAGTCACCTAGTGCAG | 8110 fluorescence intensity (a.u.) |
| CGACTTTGTTTTACCATTGTTTTTTTTGTCTTGTTTTAGTCGGAGTCACCTAGTGCAG | 10600 fluorescence intensity (a.u.) |
| AGGAGGAGGAGGAGGAGGAGGAGGAGGCGGTGGGAGGGATCGGAGTCACCTAGTGCAG | 14800 fluorescence intensity (a.u.) |
| TTTTTGACTTTGACTTTTAATAGTAAAAAAATCAATTATGCGGAGTCACCTAGTGCAG | 9900 fluorescence intensity (a.u.) |
| GCTAGCGCTGCCGCCCTACTCTTGATCCTAAATATTCATTCGGAGTCACCTAGTGCAG | 8210 fluorescence intensity (a.u.) |
| CGCCGCCTCCGCTCCACTCTCCTCGCCGTCGCCGGTCCTCCGGAGTCACCTAGTGCAG | 11500 fluorescence intensity (a.u.) |
| TCGGAGTGGGGAGATGGTGTCGGGGTGCTGGGTTTCCGGGCGGAGTCACCTAGTGCAG | 13100 fluorescence intensity (a.u.) |
| ATTCTCAAATACCACTCGGGCCCACATGTCAGCCTTACTCCGGAGTCACCTAGTGCAG | 8200 fluorescence intensity (a.u.) |
| AGCCATCTTAAGTTAGGAACAGTTTCTTTTTTTAGAACTACGGAGTCACCTAGTGCAG | 8290 fluorescence intensity (a.u.) |
| TATCTTTTTCTTTTTGGAGGTTTCGTTTTCTCTTGGTCAACGGAGTCACCTAGTGCAG | 10400 fluorescence intensity (a.u.) |
| TCCGTCCCTAAATATTTGACGCCGTTGACTTTTTAACACACGGAGTCACCTAGTGCAG | 35700 fluorescence intensity (a.u.) |
| CTCCGTCGCCACTCACACCCATGGCCTTGACCGCTACTAGCGGAGTCACCTAGTGCAG | 9550 fluorescence intensity (a.u.) |
| TTGACGCCGTTGACTTTTTAAAAAATATTTGACCGTTCTTCGGAGTCACCTAGTGCAG | 37100 fluorescence intensity (a.u.) |
| GACGGTGGCCATTCTAATTCCTCTATTGCAGGGTCTAACTCGGAGTCACCTAGTGCAG | 8310 fluorescence intensity (a.u.) |
| TATAACACCAATGACTCTATCTTCATCCGCATGCGTGCCGCGGAGTCACCTAGTGCAG | 9390 fluorescence intensity (a.u.) |
| ACCATGTTGACTTTTTGCACATTTATAGAATCTTTTGGTACGGAGTCACCTAGTGCAG | 21800 fluorescence intensity (a.u.) |
| CATTATCGTCGTCGTCGTCGTCGTAGTCATGTCGTGGGGCCGGAGTCACCTAGTGCAG | 8180 fluorescence intensity (a.u.) |
| AGGGAATTTCCCGTTCTTGCGCTCCTGGATTTCTTGCCCACGGAGTCACCTAGTGCAG | 9560 fluorescence intensity (a.u.) |
